# About 83,000 compounds went through this panel and 20% of them were active in at least one assay; those are over-represented in the sample as a whole.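 Note: values are percent growth. 100 is the growth of untreated cells, values between 100 and 0 indicate rising inhibition; between -100 and 0 indicates cell death.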 Activity calls are given as the source filed them. How the source made its calls: active means growth percent below 10; inactive means the rest.
# Test system: HL-60(TB) leukemia
# Assay: NCI-60 one-dose screen, 48 h (100 = growth as untreated, 0 = no growth, -100 = all killed)
# Details: 10 µM unless noted
row,Structure (SMILES),growth
1,CCCCCc1ccnc(CC(=O)c2ccc(OC)cc2)c1,110% (inactive)
2,S=C(Nc1ccccc1)c1ccccn1,107% (inactive)
3,CCCCOC(=O)c1ccc(NC(=O)C(C)N2CCOCC2)cc1 (stereo not given),82% (inactive)
4,C=C1C(=O)O[C@H]2[C@H]1CC/C(COC(=O)c1cc3cc(OC)ccc3[nH]1)=C\CC[C@@]1(C)O[C@@H]21,-34.5% (active)
5,COc1ccc(C(=O)Nc2cccc(-c3cc(=O)c4c(OC)c(OC)c(OC)cc4o3)c2)cc1,44.8% (inactive)
6,C=CCOC(=O)C1=C(C)NC2=C(C(=O)CCC2)C1c1ccc(F)cc1 (stereo not given),87.8% (inactive)
7,Cc1ccc(C(=O)c2ccc(CC(=O)NN3C(=O)c4ccccc4C3=O)n2C)cc1,100% (inactive)
8,Cc1cccc(C(=O)O)n1,78.1% (inactive)
9,CC(C)c1ncc(CO)n1Cc1c(Cl)cccc1Cl,98.7% (inactive)
10,O=C1/C=C/[C@@H](O)[C@@H]2C[C@@H](O)C[C@H]2/C=C/CCC[C@H](CCc2ccc(C(F)(F)F)cc2)O1,-10.1% (active)
11,C=C1C(=O)O[C@H]2[C@H]1CC/C(COC(=O)CCCCCCC(=O)OC/C1=C/CC[C@@]3(C)O[C@H]3[C@H]3OC(=O)C(=C)[C@@H]3CC1)=C\CC[C@@]1(C)O[C@@H]21,-13.8% (active)
12,Cc1ccc(S(=O)(=O)N2CCc3ccc(O)c4c3C2Cc2ccc3c(c2-4)OCO3)cc1 (stereo not given),-8.02% (active)
13,CC(C)CCCCCOC(=O)c1ccccc1SSc1ccccc1C(=O)OCCCCCC(C)C,82.2% (inactive)
14,COC(=O)c1ccc(NC(N)=NCCC(C)(C)c2ccc(C(F)(F)F)cc2)nc1,-41.4% (active)
15,COc1cc(OC)c2sc(-c3ccc(-n4cncc4-c4cc(OC)c(OC)c(OC)c4)cc3)nc2c1,30.3% (inactive)
16,CS(=O)(=O)Nc1ccc(C(=O)NC(C(=O)NO)c2ccc(-c3cccc(F)c3)cc2)cc1 (stereo not given),103% (inactive)
17,COC1CC(C)C(OC)c2cc(O)cc(c2O)NC(=O)/C(C)=C/C=C\C(C)C(OC(N)=O)/C(C)=C\C(C)C1OC (stereo not given),-51.6% (active)
18,COc1ccc(/C=C/c2nc3ccccc3nc2/C=C/c2ccc(OC)cc2)cc1,105% (inactive)
19,Fc1cc(-c2ncc(-c3cc(F)c(F)c(F)c3)c(NC3CCCCCC3)n2)cc(F)c1F,97.4% (inactive)
20,COc1ccc(O)c(-c2cc(-c3ccc(Cl)cc3)c(C#N)c(=O)[nH]2)c1,65.2% (inactive)

row,Structure (SMILES),growth
1,Cc1cc(NCc2cc(Nc3ccnc4cc(Cl)ccc34)ccc2F)nc(N2CCOCC2)n1,-52.7% (active)
2,CCc1cccc(C)c1NC(=O)c1sc2nc3c(cc2c1N)C(=O)CCC3,-22.4% (active)
3,CC[n+]1ccc2c(c1)C(=O)c1nccc3c1c-2nc1ccccc13,-31.8% (active)
4,OCCNC(=S)Nc1ccc(-c2nc(N3C[C@H]4CC[C@@H](C3)O4)c3cccn3n2)cc1,38.2% (inactive)
5,Cn1ccnc1C(=O)/C=C/c1ccc(CC(=O)Nc2ccc(Cl)cc2)cc1,5.24% (active)
6,COc1ccc(/C=C\c2cc(OC)c(OC)c(OC)c2)cc1OCC(=O)Nc1nc2ccccc2s1,18.7% (inactive)
7,COc1cc(NC(=O)SC2=NCCS2)cc(OC)c1,90.5% (inactive)
8,COc1cc2nc(-c3ccc(C(F)(F)F)cc3)cc(OCCCN3CCCC3)c2cc1OC,36.9% (inactive)
9,CC(=O)c1ccc2c3c(n(C)c2c1)CCCC3,93.1% (inactive)
10,COc1cccc(/C=C2\Oc3cc(OCCCN4CCCC4)ccc3C2=O)c1,81% (inactive)
11,CCn1c(Cc2ccccc2Nc2c(Cl)cccc2Cl)nnc1SCC(=O)NN1C(=O)/C(=C/c2cc(OC)c(O)c(OC)c2)SC1=S,-1.07% (active)
12,COc1ccc2nc3cc(Cl)ccc3c(NCCCCCN3CCCCC3)c2c1,-42.2% (active)
13,O=C1/C=C/[C@@H](O)[C@@H]2C[C@@H](O)C[C@H]2/C=C/CCC[C@H](CCO)O1,3.3% (active)
14,O=C(O)C1CN(c2cccc(Cl)c2)N(c2cccc(Cl)c2)C1=O (stereo not given),95.3% (inactive)
15,COc1ccc(/C(=C(\c2ccccc2)[N+](=O)[O-])c2ccc(OCCN3CCCC3)cc2)cc1,64.1% (inactive)
16,C=C(C)[C@@H]1CC[C@]2(C(=O)N3CCN(C)CC3)CC[C@]3(C)[C@H](CC[C@@H]4[C@@]5(C)CC[C@H](O)C(C)(C)[C@@H]5CC[C@]43C)[C@@H]12,-52.6% (active)
17,C=CCN1C(=O)c2cccc3c(-c4ccc5c(c4)ncn5C4CCCCC4)ccc(c23)C1=O,25.5% (inactive)
18,c1ccc2cc3c(Nc4ccc(N5CCOCC5)cc4)ccnc3cc2c1,99.1% (inactive)
19,CCCCCc1c(C)[nH]c(/C=C2\N=C(c3ccc[nH]3)C=C2CC)c1C,-62% (active)
20,O=c1c2ccccc2[nH]n1Cc1ccc2c(c1)OCO2,98.4% (inactive)

# — PubChem BioAssay (NCI)
